This is an account of results in ChEMBL document CHEMBL4513216, “Probing the Open Global Health Chemical Diversity Library for Multistage-Active Starting Points for Next-Generation Antimalarials” (ACS Infect Dis, 2020).

The whole screen tested about 68,000 compounds, of which about 2,700 (4%) showed an effect of 50% or more. The sample as a whole holds a higher share of strong results than the screen did.

The test system of the assay is Plasmodium berghei. Description: Screen against P. berghei liver stage (PbLuc), transformed with Luciferase, at 2uM. The assay is classed as functional, HepG2. Particulars: tested at 2 uM.
Turning to `O=C(C1CC(=O)N(c2ccccc2)C1)N1CCC2(CC1)OCCO2` (stereo unspecified), the INHIBITION came to 28.17%. The value for `CCC1=NC(SCC(=O)c2ccc(C)cc2)c2cc(CC)sc2N1` (stereo unspecified) was 33.58%; that for `CN(C)c1cc(CNC(=O)c2ccccc2Cl)ccn1` was 17.19%; that for `Cc1nn(C)c(N(C)C)c1CNCc1cccc(Cn2cccn2)c1` was 50.32%. Turning to `CN(Cc1cccnc1)C1CC2(CCN(Cc3ccccn3)CC2)C1`, the INHIBITION is listed as 27.9%.

With `CCCn1nc(C(=O)N2CCCC2c2noc(C)n2)ccc1=O` (stereo unspecified), the INHIBITION turned out to be -17.18%. On to `O=C(Nc1ccccc1Oc1cccc(F)c1)NC1CCS(=O)(=O)C1` (stereo unspecified), for which the INHIBITION was 11.88%. The value for `CCn1cnnc1CNC(=O)N1CCN(c2ccccc2OC)CC1` was 33.61%; that for `O=C1CC(N(C(=O)c2ccc(F)c(F)c2)C2CC2)C(=O)N1` (stereo unspecified) was -20.51%; that for `Cc1nc(-c2ccccc2)cc2nn(CC(N)=O)c(=O)n12` was 20.88%. With `CN1CCC(N(C)CCC(=O)N2CCC(OCc3ccccc3)CC2)C1` (stereo unspecified), the INHIBITION is -83.25%. Turning to `CN1CCc2c(C#N)c(NCc3cccnc3)n3cnnc3c2C1`, the INHIBITION turned out to be -48.47%. In the case of `CC(C)n1nnnc1-c1ccc(NC(=O)CC(F)(F)F)cc1F`, the INHIBITION is -16.15%. Next, `CCCc1n[nH]c(C2CN(C(=O)CCn3ccccc3=O)CCO2)n1` (stereo unspecified): 60.09%; `CCCc1n[nH]c(C2CN(C(=O)Cn3ccccc3=O)CCO2)n1` (stereo unspecified): -53.98%; `Cc1ccc(C(=O)N2CCN(Cc3ccsc3)CC2)n1C`: 43.52%.

On to `Cc1nc[nH]c1CN(C)CC1CCCN(CCc2ccc(Cl)cc2)C1` (stereo unspecified), for which the INHIBITION was -9.17%. The value for `CC(=O)N1N=C(c2cccs2)OC1C(=O)Nc1ccc(C(C)C)cc1` (stereo unspecified) was 19.09%; that for `CSCCC(=O)NCc1cc2n(n1)CCCN(C1CCCCC1)C2` was -12.95%; that for `c1ccc(NC[C@@H]2CCC[C@@H]3CN(Cc4nccs4)C[C@@H]32)nc1` was 38.11%. The value for `CCC(C)NC(=O)NCCCn1nc2ccccn2c1=O` (stereo unspecified) was 55.7%; that for `CCc1nc(C2CCCN2C(=O)c2c[nH]c(C)n2)no1` (stereo unspecified) was -72.93%; that for `CC(C)Nc1ncccc1C(=O)NC1CC(=O)N(CC(F)(F)F)C1` (stereo unspecified) was 16.87%.

On to `O=C(O)[C@@H]1CN(C(=O)CN2Cc3ccccc3C2)C[C@H]1c1ccncc1`, for which the INHIBITION was found to be 27.42%. In the case of `CN(C)C(=O)N1CC(C(=O)NCC2CC2)C2(CCOCC2)C1` (stereo unspecified), the INHIBITION worked out at 55.92%.

As for `Cc1nn(C)c(N2CCOCC2)c1CNCc1ccnn1C`, the INHIBITION is 8.06%. As for `Cc1cccn2cc(CC(=O)N3CCCC(n4cncn4)C3)nc12` (stereo unspecified), the INHIBITION stood at -45.23%. Next, `Cn1ccnc1C(=O)N1CCC2(CCN2c2ncccn2)C1` (stereo unspecified): 6.07%. Turning to `O=C(NCc1nnc2ccccn12)N1CCc2sccc2C1`, the INHIBITION came to 30.31%. For `O=C(Cc1ccc(F)cc1)NCCNS(=O)(=O)C1CCCC1`, the INHIBITION was -36.61%. On to `COc1ccc(CCN2CCCC(CN(C)Cc3[nH]cnc3C)C2)cc1` (stereo unspecified), for which the INHIBITION came out at 52.31%. The value for `CNC(=O)c1nc(COc2ccc3c(c2)OCO3)no1` was -15.12%. Turning to `CCn1cnnc1CNC(=O)N(C)Cc1ccc(F)c(F)c1`, the INHIBITION is -2.9%.

As to `Cc1cnc(CN2CCN(c3ccc4nncn4n3)C(C)C2)cn1` (stereo unspecified), the INHIBITION is 6.12%. `CN(Cc1ccco1)C(=O)NCc1nnc2n1CCC2`: the INHIBITION is recorded as -18.86%. Next, `N#CCCn1nc(C(F)(F)F)c2c1CCC2`: 10.83%; `CC1CN(C(=O)Nc2cc(C(F)(F)F)c[nH]c2=O)CC(C)(C)O1` (stereo unspecified): 51.31%. The value for `CCc1ncc2c(n1)CN(Cc1nnc(Cc3ccccc3)o1)CC2` was -11.33%; that for `CC(=O)c1cc(C(=O)NC2(c3ccccc3)CCC2)n(C)c1` was 10.43%; that for `O=C(COCCOc1ccccc1)NC1CCN(c2ccccn2)CC1` was 21.79%.

As to `CC(C)OCCSc1nnnn1C1CCOCC1`, the INHIBITION is listed as 17.37%. For `Cn1ccc(C(=O)N2CCC3(CCN3c3ncccn3)C2)n1` (stereo unspecified), the INHIBITION is listed as 53.38%.

Take `COCC(=O)N1CC[C@H]2C[C@@H](c3nnc(C4CC4)o3)O[C@@H]2C1`: the INHIBITION is on record as 6.55%. The value for `c1cnc(N2C[C@H]3CCN(CCN4CCCC4)C[C@H]3C2)cn1` was -27.22%; that for `c1cnc(N2CCC(OCCN3CCCCC3)C2)nc1` (stereo unspecified) was 56.47%. Turning to `CC(=O)N1CCc2c(nc(N(C)C)nc2N(C)CC2CCCO2)C1` (stereo unspecified), the INHIBITION is -34.04%. Next, `Cc1ccc(C(=O)N2CCC3(CCN3c3ncccn3)C2)cn1` (stereo unspecified): -55.08%; `CNc1cncc(C2CCN(C(=O)c3cnco3)CC2)n1`: 56.93%. Next, `COCC(=O)N1CCc2cccc(S(=O)(=O)N3CCOCC3)c2C1`: 13.24%; `COCCOCC(=O)Nc1ccc(C)cc1F`: 11.28%; `CC1COCCN1Cc1nc(Cc2ccccc2)no1` (stereo unspecified): -23.37%.

Turning to `COc1cnc(N2CCCC(c3ncc[nH]3)C2)nc1` (stereo unspecified), the INHIBITION is given as 6.39%. Regarding `CCCc1nn(C2CCCN(C(C)C)C2=O)c(=O)o1` (stereo unspecified), the INHIBITION was found to be 58.69%. As for `COCC1c2nnn(CC3CC3)c2CCN1C(=O)c1cnccn1` (stereo unspecified), the INHIBITION was 1.92%.

As for `COc1ccc(CN2CCC(c3cc(O)nc(C)n3)C2)c(F)c1` (stereo unspecified), the INHIBITION is on record as -30.34%. With `O=C(NCCOc1ccc(Cl)cn1)Nc1cccnc1`, the INHIBITION stood at -1.56%. Consider `COc1ncc(NCc2ccc(C#N)cc2)cc1C(N)=O`, for which the INHIBITION came out at 63.31%.

As to `O=C1CCC2(CCC(NCc3ccoc3)CC2)N1` (stereo unspecified), the INHIBITION is -29.46%.

For the molecule `CN(C)C(=O)CCC(=O)N1CCC2(CC1)COC2`, the INHIBITION was 15.02%. The value for `CN(C)CC(=O)N1CCOCC2(C1)CN(c1ccccc1)C(=O)CO2` (stereo unspecified) was 17.78%; that for `CN(Cc1noc2c1CCCC2)C(=O)C1CCOc2ccccc2C1` (stereo unspecified) was 8.89%. Take `COC(=O)c1ccc(C2CC(=O)Nc3c2cnn3C)cc1` (stereo unspecified): the INHIBITION worked out at 13.95%. For `CC1CN(CC(=O)NCc2ccc(F)cc2)CCN1c1nccs1` (stereo unspecified), the INHIBITION is -4.29%.

For `CC(C1CC1)N(CC(=O)NCC(F)(F)F)C1CC1` (stereo unspecified), the INHIBITION is 54.02%.

Consider `CCOc1ccccc1NC(=O)CN(C)Cc1ccccc1Cl`, for which the INHIBITION stood at 55.73%. Next, `COCC1CN(c2ccc(C#N)c(Cl)c2)CCO1` (stereo unspecified): 2.69%; `COc1ccc(Cl)cc1-n1cnc(CCNC(C)=O)c1`: 26.74%; `COc1ccc(-c2nnsc2C(=O)N2CCSCC2)cc1`: -20.55%. Next, `Cc1cnn(CC2CCCCN2C(=O)c2ccc3[nH]nnc3c2)c1` (stereo unspecified): 39.32%; `CS(=O)(=O)N1CC(c2ncn3ccccc23)C1`: 51.36%; `Fc1ccc(CN2CCC3(CCCN(c4nncs4)C3)C2)cc1` (stereo unspecified): 3%. As to `CC(Cc1ccccc1Cl)NC(=O)Nc1cnn(CC(N)=O)c1` (stereo unspecified), the INHIBITION came out at -7.81%. Next, `CCCc1n[nH]c(C2CN(C(=O)CCn3cc(C)cn3)CCO2)n1` (stereo unspecified): 14.21%. Consider `CC(C)(C)c1nc(NS(=O)(=O)c2ccc(F)cc2)no1`, for which the INHIBITION is on record as -56.23%. Next, `O=C(NCCOc1ccc(Cl)cn1)Nc1ccccn1`: -65.52%; `CC(C)c1ncncc1C(=O)N1CCN(Cc2ccsc2)CC1`: 58.05%. The value for `Cc1n[nH]c(C)c1CCCN(C)Cc1c[nH]nc1-c1ccc(F)cc1` was -87.47%; that for `c1ccc(CCN2CCN(c3ccc4nncn4n3)CC2)cc1` was -2.47%; that for `Cc1cccc(OCCNC(=O)C(C)S(=O)(=O)c2ccccn2)c1` (stereo unspecified) was -27.59%. Next, `CCc1nc(C2CCCN2C(=O)CCn2cncn2)no1` (stereo unspecified): 7.54%. As for `Oc1cc(C2CCCN(Cc3cccs3)C2)nc(-c2ccccn2)n1` (stereo unspecified), the INHIBITION is recorded as 30.29%. The value for `CNC(=O)[C@H]1C[C@H]2OCC[C@H]2N(CC2CCOCC2)C1` was -14.24%; that for `O=C([C@@H]1COC[C@H]2CN(C3CCOCC3)C[C@H]21)N1CCCO1` was 35.15%.

For the molecule `Cn1ncc2c1CN(Cc1ccccc1F)CC2COCC1CC1` (stereo unspecified), the INHIBITION is 21.42%. As for `Cn1ccnc1CN1CCN(c2ccc(C#N)cc2F)CC1`, the INHIBITION is -5.15%.

Regarding `c1ccc2oc(CN3CCCC3c3noc(C4CC4)n3)nc2c1` (stereo unspecified), the INHIBITION was determined as 63.68%. `CN1CCN(C(=O)c2cn(Cc3ccccc3)c3ncccc23)CC1`: the INHIBITION is 46.61%. The value for `O=C(Cn1cc(C(=O)O)ccc1=O)Nc1ccc(Cl)cc1F` was 33.23%; that for `CN(Cc1ccco1)C(=O)NCc1ccnc(SC(C)(C)C)c1` was 53.29%.

Regarding `CC(C)CN1C[C@@H]2C(=O)NC3(CCN(C(=O)c4cccnc4)CC3)[C@@H]2C1`, the INHIBITION came to 14.47%. Next, `CC(=O)N1CCC2(CC1)COCCN2CCN(C)C`: 0.04%; `N#Cc1ccc(C(=O)N2CC[C@H]3[C@H]2CCN3CC2CC2)cc1`: 5.14%; `Cc1nn(C)c(N(C)C)c1CNC(C)COc1ccc(F)cc1F` (stereo unspecified): 25.03%. With `CC(C)S(=O)(=O)N1CCCC(c2cccc(C(=O)O)c2)C1` (stereo unspecified), the INHIBITION was 49.88%. Take `CNC(=O)NC(=O)CSC(C)c1ccccc1F` (stereo unspecified): the INHIBITION was determined as 20.74%. As to `CC(=O)N1CCC2(CC1)CN(C)C(=O)C[C@H]2C(F)(F)F`, the INHIBITION is listed as 64.92%. The value for `O=C([C@H]1C[C@H]2OCC[C@H]2N(CC2CC2)C1)N1CCCC1` was 63.14%; that for `O=C([C@H]1C[C@H]2OCC[C@H]2N(CC2CC2)C1)N1CCCCO1` was -11.4%; that for `CC(C)N1CCC2(CC1)CN(C)C(=O)C[C@H]2C(F)(F)F` was -24.39%. For the molecule `CC(C)c1ncncc1C(=O)N1CCCN(Cc2ccccc2)CC1`, the INHIBITION turned out to be 56.02%. Take `Cc1csc(N2CCN(C(=O)NCCNc3ncccn3)CC2)n1`: the INHIBITION was found to be -10.6%. The value for `Cc1ncc(CN(C)C(=O)Nc2cccc(N3CCOC3=O)c2)s1` was -127.85%. The value for `CCCc1nc(C(=O)NCCN2CCC(c3ccccc3C)C2)cs1` (stereo unspecified) was 6.88%; that for `O=C(Cn1cc(C(=O)O)ccc1=O)Nc1cc(F)ccc1F` was 63.46%; that for `CCc1ccc(O)c(C(=O)N2CCN(CC(=O)N(C)C)CC2)c1` was 55.26%. Next, `O=C(Nc1cccnc1)[C@H]1C[C@H]2CN(Cc3ccc(F)cc3)C[C@@H]1O2`: 6.35%.
